The panel holds about 79,000 compounds, 15% with a hit somewhere; the sample as a whole holds those more often. Active and inactive are the calls of the source. Cut-off read from the data, not from the text of the source: active = growth inhibition above about 70%; inactive = the rest.
Test: NCI Yeast Anticancer Drug Screen. Data for the mec2-1 strain (AID 157)
Conditions: S. cerevisiae mec2-1 strain, at 50.0 µM, hits give high values
Summary of the method: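 Vehicle-treated cultures served as reference for growth inhibition of compound-exposed mec2-1 yeast.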

SMILES | growth inhibition
Cc1noc(NS(=O)(=O)c2ccc(NCc3c4ccccc4nc4cc(Cl)ccc34)cc2)c1C | 98.9% (active)
CCC(=NCCCCCCN=C(CC)c1cc(C)cc([N+](=O)[O-])c1O)c1cc(C)cc([N+](=O)[O-])c1O.[Fe] | 72.3% (active)
O=C(O)c1ccc([N+](=O)[O-])cc1.[Ag] | 99.3% (active)
O=C1C(=O)c2ccccc2C(O)=C1C(c1ccccc1)c1ccccc1 | 66% (inactive)
CC(=O)SC1C(=O)N(C)C(SC(C)=O)C(=O)N1C (centres undefined) | 97% (active)
COc1ccc2c(c1)CN([C@@H](C)[C@H]1CC[C@H]3[C@@H]4CC[C@H]5C[C@@H](O)CC[C@]5(C)[C@H]4CC[C@]13C)CO2 | 99.3% (active)

Test: NCI Yeast Anticancer Drug Screen. Data for the sgs1 mgt1 strain (AID 161);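 note: 0% = growth of cultures given vehicle only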
Conditions: S. cerevisiae sgs1 mgt1 strain, at 5.0 µM (retest, dose inferred, filed as 0.5), hits give high values
Summary of the method: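 Inhibition of yeast growth, normalised to vehicle-treated controls, is reported for a strain bearing genetic alterations in DNA damage repair.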

SMILES | growth inhibition
c1ccc2nc3ccccc3nc2c1 | -5% (inactive)
O=C(NCCCl)Nc1c2ccccc2nc2ccccc12 | 4% (inactive)
CC1=C2CCC3C(CCC4(C)C(C(C)CCCC(C)C)CCC34)C2(C)CCC1=O (centres undefined) | 4% (inactive)
Cc1cccc(Cl)c1NC(=O)/C=C/c1ccccc1 | -1% (inactive)
O=C1/C(=C/c2ccc(Cl)cc2)CSC/C1=C\c1ccc(Cl)cc1 | 19% (inactive)
CCOC(=O)c1c(N)sc2c1CCCCC2 | -63% (inactive)
CC(C)NC(=O)O/N=C1\CCC2[C@@H]3CC=C4C[C@@H](OC(=O)NC(C)C)CC[C@]4(C)C3CC[C@]12C (some centres undefined) | 90% (active)
COc1ccc2c(c1)c(=O)c1c(NCCN(C)C)ccc3nnn2c31 | 6% (inactive)
CCCC(=O)N(C(=O)CCC)C1=C(Cl)C(=O)c2ccccc2C1=O | 56% (inactive)
CN(C)C1C=CCC(c2ccccc2)C1[N+](=O)[O-] (centres undefined) | 7% (inactive)
CC(=O)NC1C(=O)CC(c2ccccc2)N(C)C1c1ccccc1 (centres undefined) | -2% (inactive)
CCCCC#CCCOC(=O)C#CCCCC | 3% (inactive)
CC1C[C@]2(C)C(=S)Nc3ccccc3[C@@H]2Nc2ccccc21 (some centres undefined) | 23% (inactive)
O=[N+]([O-])/C=C/c1c[nH]c2c1ccc1ccccc12 | 59% (inactive)
CCC[CH2][Sn]([S][Sn]([CH2]CCC)([c]1ccccc1)[c]1ccccc1)([c]1ccccc1)[c]1ccccc1 | 99% (active)
CCN(CC)CCCCNc1ccc(Cl)cc1 | -2% (inactive)
C[n+]1c(/C=C\c2ccccc2)sc2ccccc21 | 33% (inactive)
Cc1nnc2nc3c(nn12)c1ccccc1n3C | -65% (inactive)
CS(=O)c1cc(=O)c2ccccc2s1 (centres undefined) | 19% (inactive)
COC(=O)C1=C(C)NC(C)=C(C(=O)OC)C1c1ccc(NCc2ccccc2)c([N+](=O)[O-])c1 | -1% (inactive)

SMILES | growth inhibition
C/C(=N/NC(=S)Nc1ccccc1Cl)c1ccccn1 | -51% (inactive)
Nc1ccccc1Sc1ccc(C(F)(F)F)cc1[N+](=O)[O-] | 0% (inactive)
COc1ccc2nc(-c3ccc(Cl)cc3)[nH]c2c1 | -3% (inactive)
Cc1c(C)c(C)c(C(=O)c2ccccc2C(=O)NCCSC(C)(C)C)c(C)c1C | -15% (inactive)
COC(=O)C(=O)C(C(=O)Nc1cccc(C)c1C)C1Sc2ccccc2NC1=O (centres undefined) | 99% (active)
Cc1nc2c(O)c3c(c(O)c2nc1C)C1C=CC3CC1 | 30% (inactive)
C[C@]12CCC(=O)C=C1CC[C@@H]1[C@@H]2[C@@H](O)C[C@@]2(C)[C@H]1CC[C@]2(O)C(=O)COC(=O)CCC1CCCC1 | 51% (inactive)
CC(=O)OCCc1ccc(CCc2ccccc2)cc1 | 6% (inactive)
COc1cc2c(cc1OC)C(=O)C(C)(c1ccccc1)NC2 (centres undefined) | 3% (inactive)
CCCCCCC(/C=C/c1c(Cl)cccc1Cl)=N\O | -6% (inactive)
O=C1OC(c2ccc(O)cc2)=C(c2ccccc2)C1c1ccccc1 (centres undefined) | -10% (inactive)
c1cc[c]([Ge]([O]c2cccc3cccnc23)([c]2ccccc2)[c]2ccccc2)cc1 | -3% (inactive)
CCCCCCCCCCCCCCCCCCOP(=O)([O-])OCC[N+](C)(C)C | -2% (inactive)
Cc1noc(NS(=O)(=O)c2ccc(NCc3c4ccccc4nc4cc(Cl)ccc34)cc2)c1C | 5% (inactive)
CCC(=NCCCCCCN=C(CC)c1cc(C)cc([N+](=O)[O-])c1O)c1cc(C)cc([N+](=O)[O-])c1O.[Fe] | 11% (inactive)
O=C(O)c1ccc([N+](=O)[O-])cc1.[Ag] | 99% (active)
O=C1C(=O)c2ccccc2C(O)=C1C(c1ccccc1)c1ccccc1 | 57% (inactive)
CC(=O)SC1C(=O)N(C)C(SC(C)=O)C(=O)N1C (centres undefined) | 0% (inactive)
COc1ccc2c(c1)CN([C@@H](C)[C@H]1CC[C@H]3[C@@H]4CC[C@H]5C[C@@H](O)CC[C@]5(C)[C@H]4CC[C@]13C)CO2 | 97% (active)

Same assay, conditions: S. cerevisiae sgs1 mgt1 strain, at 50.0 µM (retest, dose inferred, filed as 5.0), hits give high values

SMILES | growth inhibition
c1ccc2nc3ccccc3nc2c1 | 16% (inactive)
O=C(NCCCl)Nc1c2ccccc2nc2ccccc12 | 23% (inactive)
CC1=C2CCC3C(CCC4(C)C(C(C)CCCC(C)C)CCC34)C2(C)CCC1=O (centres undefined) | -1% (inactive)
Cc1cccc(Cl)c1NC(=O)/C=C/c1ccccc1 | 23% (inactive)
O=C1/C(=C/c2ccc(Cl)cc2)CSC/C1=C\c1ccc(Cl)cc1 | 53% (inactive)
CCOC(=O)c1c(N)sc2c1CCCCC2 | 1% (inactive)
CC(C)NC(=O)O/N=C1\CCC2[C@@H]3CC=C4C[C@@H](OC(=O)NC(C)C)CC[C@]4(C)C3CC[C@]12C (some centres undefined) | 73% (active)
COc1ccc2c(c1)c(=O)c1c(NCCN(C)C)ccc3nnn2c31 | 4% (inactive)
CCCC(=O)N(C(=O)CCC)C1=C(Cl)C(=O)c2ccccc2C1=O | 72% (active)
CN(C)C1C=CCC(c2ccccc2)C1[N+](=O)[O-] (centres undefined) | 81% (active)
CC(=O)NC1C(=O)CC(c2ccccc2)N(C)C1c1ccccc1 (centres undefined) | 1% (inactive)
CCCCC#CCCOC(=O)C#CCCCC | 7% (inactive)
CC1C[C@]2(C)C(=S)Nc3ccccc3[C@@H]2Nc2ccccc21 (some centres undefined) | 74% (active)
O=[N+]([O-])/C=C/c1c[nH]c2c1ccc1ccccc12 | 81% (active)
CCC[CH2][Sn]([S][Sn]([CH2]CCC)([c]1ccccc1)[c]1ccccc1)([c]1ccccc1)[c]1ccccc1 | 93% (active)
CCN(CC)CCCCNc1ccc(Cl)cc1 | 18% (inactive)
C[n+]1c(/C=C\c2ccccc2)sc2ccccc21 | 93% (active)
Cc1nnc2nc3c(nn12)c1ccccc1n3C | -46% (inactive)
CS(=O)c1cc(=O)c2ccccc2s1 (centres undefined) | 67% (inactive)
COC(=O)C1=C(C)NC(C)=C(C(=O)OC)C1c1ccc(NCc2ccccc2)c([N+](=O)[O-])c1 | 73% (active)

SMILES | growth inhibition
C/C(=N/NC(=S)Nc1ccccc1Cl)c1ccccn1 | 22% (inactive)
Nc1ccccc1Sc1ccc(C(F)(F)F)cc1[N+](=O)[O-] | 23% (inactive)
COc1ccc2nc(-c3ccc(Cl)cc3)[nH]c2c1 | 90% (active)
Cc1c(C)c(C)c(C(=O)c2ccccc2C(=O)NCCSC(C)(C)C)c(C)c1C | -31% (inactive)
COC(=O)C(=O)C(C(=O)Nc1cccc(C)c1C)C1Sc2ccccc2NC1=O (centres undefined) | 99% (active)
Cc1nc2c(O)c3c(c(O)c2nc1C)C1C=CC3CC1 | 84% (active)
C[C@]12CCC(=O)C=C1CC[C@@H]1[C@@H]2[C@@H](O)C[C@@]2(C)[C@H]1CC[C@]2(O)C(=O)COC(=O)CCC1CCCC1 | 96% (active)
CC(=O)OCCc1ccc(CCc2ccccc2)cc1 | 28% (inactive)
COc1cc2c(cc1OC)C(=O)C(C)(c1ccccc1)NC2 (centres undefined) | -1% (inactive)
CCCCCCC(/C=C/c1c(Cl)cccc1Cl)=N\O | 67% (inactive)
O=C1OC(c2ccc(O)cc2)=C(c2ccccc2)C1c1ccccc1 (centres undefined) | 47% (inactive)
c1cc[c]([Ge]([O]c2cccc3cccnc23)([c]2ccccc2)[c]2ccccc2)cc1 | -3% (inactive)
CCCCCCCCCCCCCCCCCCOP(=O)([O-])OCC[N+](C)(C)C | 99% (active)
Cc1noc(NS(=O)(=O)c2ccc(NCc3c4ccccc4nc4cc(Cl)ccc34)cc2)c1C | -6% (inactive)
CCC(=NCCCCCCN=C(CC)c1cc(C)cc([N+](=O)[O-])c1O)c1cc(C)cc([N+](=O)[O-])c1O.[Fe] | 35% (inactive)
O=C(O)c1ccc([N+](=O)[O-])cc1.[Ag] | 99% (active)
O=C1C(=O)c2ccccc2C(O)=C1C(c1ccccc1)c1ccccc1 | 91% (active)
CC(=O)SC1C(=O)N(C)C(SC(C)=O)C(=O)N1C (centres undefined) | 55% (inactive)
COc1ccc2c(c1)CN([C@@H](C)[C@H]1CC[C@H]3[C@@H]4CC[C@H]5C[C@@H](O)CC[C@]5(C)[C@H]4CC[C@]13C)CO2 | 100% (active)

— PubChem BioAssay (NCI)
